KB-V1 MDR tox – KB-V1 MDR subline cytotoxicity; hit rate 3.4% among 400,000; Potency, µM (titrated, usually from 46.1 µM), usual class: cytotoxic; KB-V1 MDR cells viability, CellTiter-Glo, 72 h; note: % is set by controls: 0 for no effect and ±100 for the full control effect; nearly all actives have a fitted effect of over 60% in size
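In this primary screen, KB-V1 cells overexpressing P-gp are incubated with library compounds (lowest to highest concentration) for 72 h at 37 degrees C before a luminescent ATP viability read.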
S2 tox – reduces viability in counter-screen for ATXN expression inhibitors. Potency, µM (series often up to 56.7 µM), usual class: cytotoxic. hit rate 0.49% among 400,000. S2 cells (HEK-293 line with an ATXN2-luciferase reporter) viability, CellTiter-Fluor protease fluorescence, 24 h; note: nearly all actives have a fitted effect of over 40% in size
ATXN2 expr inh – reduces ATXN2 reporter expression in HEK-293 cells | HEK-293 ATXN2-luciferase reporter, luminescence, 24 h | Potency, µM (highest dose often 57 µM), for inactives: at the highest dose activity change, negative = inhibition, most hits filed as inhibitors | hit rate 0.72% among 360,000 | AID 1745845; note: % is set by controls: 0 for no effect and ±100 for the full control effect; nearly all actives have a fitted effect of over 55% in size
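ATXN2-luciferase reporter cells (luciferase flanked by upstream and downstream ATXN2 gene portions) were treated 24 h at 37 °C with compounds at up to 57 uM. SteadyGlo luminescence gave expression; GF-AFC fluorescence gave viability.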
KB-3-1 tox – kills parental KB-3-1 adenocarcinoma cells; KB-3-1 viability, CellTiter-Glo ATP luminescence, 72 h; Potency, µM (titrated, usually from 46.1 µM), usual class: cytotoxic; hit rate 1.4% among 400,000; AID 1347075; note: % is set by controls: 0 for no effect and ±100 for the full control effect; nearly all actives have a fitted effect of over 60% in size
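Cells are dispensed, compounds pinned in, plates held at 37 °C for 72 h, then CellTiter-Glo is added and luminescence read after 10 minutes. Cell line: parental KB-3-1 in phenol-red-free DMEM, 10% FBS.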
HT1080 IDH1KD tx – toxicity to HT-1080 IDH1 knockdown cells (counter line) | HT-1080 IDH1 knockdown viability, ATP luminescence, 48 h | Potency, µM (highest dose often 46.1 µM), for the others: at the highest dose activity, negative = toxicity, hits mostly cytotoxic | hit rate 2% among 360,000 | AID 686971;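 note: 0% = DMSO wells and -100% = cell-free medium wells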
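Luminescent ATP read-out (CellTiter-Glo, 10 min at room temperature) after 48 h compound exposure at 37 °C gave viability of IDH1-knockdown HT-1080 cells. Activity was normalised to DMSO and cell-free wells, then fitted as concentration-response curves.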
HT1080NT lethal – kills 2HG-producing HT-1080-NT fibrosarcoma cells; Potency, µM (top dose mostly 46.1 µM), without a hit: top-dose activity, negative = less viability, usual class: cytotoxic; HT-1080-NT fibrosarcoma viability, CellTiter-Glo ATP luminescence, 48 h; hit rate 1.6% among 360,000;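 note: NT is the 2HG producing partner of a matched IDH1 knockdown line; 0% = DMSO-treated cells and -100% = media-only wells without cells; nearly all actives have a fitted effect of over 55% in size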
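750 cells/well, RPMI + 5% FBS; 2 h settle, compound pin-transfer, 48 h at 37 degrees C. CellTiter-Glo 10 min RT, luminescence. Normalized to DMSO and media-only wells.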
* marks the source's active call; other numbers are inactive results; i = inactive; ? = inconclusive; · = not tested or not shown; [ ] = another dose, or the depositor's remark. Sampled rows, rich in hits. Any-hit rate of the full collection: about 6.2%. Calls come from the whole dose curve; as a rule, active = well fitted curve in the direction sought with a large enough effect; inconclusive = small, poorly fitted or top-dose-only effect, or another doubt; inactive = no such curve, though single readings can be large; an effect the other way counts as inactive or inconclusive. Potency is the fitted concentration of half-maximal effect.

SMILES | KB-V1 MDR tox | S2 tox | ATXN2 expr inh | KB-3-1 tox | HT1080 IDH1KD tx | HT1080NT lethal
CC(C)(C)c1cc(CCC(=O)NCCc2ccccn2)cc(C(C)(C)C)c1O | ? | i | -1% | i | -11% | -1%
COc1ccc(/C=N/Nc2nc3ccccc3[nH]2)cc1OC | ? | i | 45% | i | -23% | -16%
CCN(CC)CCCN(C(=O)c1ccc(F)cc1)c1nc(-c2ccc(OC)cc2)cs1 | i | ? | -35% | i | 23µM* | ?
NC(=O)C(OC(=O)CNC(=O)C1CCCCC1)c1ccccc1 (centres undefined) | i | · | · | ? | · | ·
CC1(C(=O)NCc2ccco2)Cc2c(-c3ccccc3)ccnc2O1 (centres undefined) | 7.3µM* | i | -18% | 8.2µM* | ? | ?
O=C(Nc1cccnc1)c1cc(-c2cccnc2)nc2ccc(Br)cc12 | i | i | -7% | i | -1% | -2%
COc1cc(C(=O)Nc2ccc3c(c2)CCN3C(C)=O)cc(OC)c1OC | ? | i | · | 3.3µM* | 2.6µM* | ?
O=C(c1c(F)cccc1F)N(Cc1cccs1)C1CCCC1 | i | i | ? | i | -14% | 4%
CC(NC(=O)c1cccc(OC2CCN(C(=O)C3CC3)CC2)c1)c1ccc(F)cc1 (centres undefined) | · | i | 11% | · | -1% | 1%
COc1ccc(-c2cc(-c3ccccc3)c(C#N)c(S(C)(=O)=O)n2)cc1 | i | ? | ? | ? | 6% | 5%
Cc1cccc(N2CCN(S(=O)(=O)c3ccc4c(c3)C(C)(C)C(=O)N4C)CC2C)c1 (centres undefined) | i | i | -12% | i | 0% | -16%
COc1ccc(OC)c(Nc2nc(N)nc(-c3cc4ccccc4o3)n2)c1 | 15µM* | i | 4% | ? | 2%[9.24 µM] | -28%
CC(C)(CO)NC(=O)c1cnn(-c2ncc3c(n2)-c2ccccc2CC3)c1C1CC1 | · | i | · | · | · | ·
c1ccc(Cn2c(NCc3ccncc3)nc3ccccc32)cc1 | ? | i | · | i | -4% | -2%
CCOc1ccc(/C=C/C(O)=C2/C(=O)N(C)C3(C)CC2c2ccccc2O3)cc1OC (centres undefined) | ? | i | ? | 23µM* | 3.7µM* | ?
COc1ccc2cc1Oc1cc3c(cc1OC)CC[N+](C)(C)[C@H]3Cc1ccc(cc1)Oc1c(OC)c(OC)cc3c1[C@@H](C2)[N+](C)(C)CC3 | · | i | 6% | · | · | ·
CCN(CC)S(=O)(=O)c1ccc(C(=O)NCCSc2c(-c3ccc(F)cc3)[nH]c3ccccc23)cc1 | i | i | -10% | ? | · | ·
O=C(NCCN1CCCC1)c1ccccc1Cl | i | i | -10% | i | 6% | -6%
CC1CCN(S(=O)(=O)c2cc(Cl)ccc2Br)CC1 | i | i | -1% | i | -3% | -7%
O=C1CCCCC(=O)N(c2ccccc2)c2ccccc21 | 18µM* | i | -5% | i | -11% | -15%
O=C(c1ccc(-c2nc3ccccc3s2)s1)N1CCOCC1 | ? | i | ? | ? | ? | 8.2µM*
O=C(Nc1ccc(Cl)cn1)c1ccc([N+](=O)[O-])o1 | ? | i | ? | i | 21µM* | 23µM*
O=C(Nc1ccc(S(=O)(=O)N2CCOCC2)cc1)c1ccc(CN2CCc3ccccc3C2)cc1 | 2.9µM* | i | ? | ? | 21µM* | ?
CCS(=O)(=O)NCc1c(C)ncc2c1CCN(C(=O)c1csc(-c3cccs3)n1)C2 | · | i | · | · | · | ·
CCc1c(C)nc2ncnn2c1N1CCCC(C(=O)NCc2ccco2)C1 (centres undefined) | i | i | -8% | ? | 5% | 1%
SMILES | KB-V1 MDR tox | S2 tox | ATXN2 expr inh | KB-3-1 tox | HT1080 IDH1KD tx | HT1080NT lethal
CS(=O)c1ccccc1-c1nc(-c2ccc([N+](=O)[O-])cc2)no1 (centres undefined) | 8.2µM* | i | 18% | ? | 13% | 17%
COC(=O)c1cc(NS(=O)(=O)c2cc(Br)cc3c2N(C(C)=O)CC3)cc(C(=O)OC)c1 | i | i | -8% | i | · | ·
Clc1cccc(Cc2c(-c3ccco3)nc3ccc(Cl)cn23)c1 | i | · | ? | i | 18µM* | 23µM*
CCc1cccc(CC)c1NC(=O)CCCSc1nc2ccccc2s1 | 12µM* | i | -7% | ? | -22% | -3%
O=C(Nc1cc(S(=O)(=O)N2CCOCC2)ccc1Cl)c1cc([N+](=O)[O-])ccc1Cl | ? | ? | ? | ? | 21µM* | 9.2µM*
O=C(CSc1cccc2cccnc12)N1CCCC1 | i | ? | ? | 7.3µM* | 1% | 7.3µM*
CN(C)c1ccc(CNC(=O)CN2C(=O)CCn3nc(-c4cn(C)c5ccccc45)cc32)cc1 | i | i | -8% | i | · | ·

Screening data: PubChem BioAssay, National Center for Advancing Translational Sciences (NCATS)
